We go through seven compounds from PubChem BioAssay (NCI).

Each structure is given as a SMILES string. About 83,000 compounds went through this panel and 20% of them were active in at least one assay; those are over-represented in the sample as a whole.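 Negative percent growth values reflect cell death: -40 means 40% of the cells present at the start died, and -100 means all died.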 A number with no mark means an inactive call. Active and inactive are the calls of the source. Rule for the calls: active = growth percent below 10; inactive = the rest.

Some test systems named below: DU-145 prostate; K-562 leukemia; MALME-3M melanoma; MDA-MB-231 breast; RXF 393 renal; SF-268 CNS; SF-295 CNS; SF-539 CNS; UACC-257 melanoma; M14 melanoma; HCT-15 colon; HT29 colon; SNB-75 CNS; SNB-19 CNS; U251 CNS; PC-3 prostate; SK-MEL-5 melanoma; UACC-62 melanoma; LOX IMVI melanoma; SK-MEL-28 melanoma.
Common to all, as to experiment: NCI-60 one-dose screen, 48 h (100 = growth as untreated, 0 = no growth, -100 = all killed)
What all share (details): 10 µM unless noted

For the compound `O=C1CC(c2ccc3c(c2)OCO3)Nc2ccccc21` (stereo not given), the growth in the assay with DU-145 prostate was 7.64% (active); in the assay on K-562 leukemia, 12.4%; in the assay on MALME-3M melanoma it was 46%; in the assay on MDA-MB-231 breast, 38.9%; with RXF 393 renal it was -22% (active); with SF-268 CNS, 43.1%. The growth with SF-295 CNS was 4.53% (active); in the assay with SF-539 CNS, 0.134% (active); in the assay with UACC-257 melanoma it was 42.3%; in the assay with M14 melanoma it was -15.8% (active); in the assay with HCT-15 colon, 22%; with HT29 colon, 4.29% (active). In addition, the growth is 7.16% (active) in the assay on SNB-75 CNS; 33.2% in the assay with SNB-19 CNS; 15% with U251 CNS; 16.8% in the assay with PC-3 prostate; 18.9% in the assay on SK-MEL-5 melanoma; 20.1% in the assay on UACC-62 melanoma. Moreover, the growth is 37.4% in the assay on LOX IMVI melanoma and 47.5% in the assay on SK-MEL-28 melanoma.

As to `COc1ncc(-c2ccc3nc(N)n(-c4ccccc4C(F)(F)F)c(=O)c3c2)cc1S(=O)(=O)Nc1ccc(F)cc1F`, the growth with DU-145 prostate is 32.3%; with K-562 leukemia it was 61.5%; in the assay on MALME-3M melanoma, 76.2%; in the assay with MDA-MB-231 breast, -11% (active); in the assay with RXF 393 renal it was 10.6%; in the assay with SF-268 CNS, 46.1%. In addition, the growth in the assay with SF-295 CNS is 33.4%; in the assay with SF-539 CNS, 6.32% (active); with UACC-257 melanoma it was 82.5%; in the assay with M14 melanoma it was 8.91% (active); in the assay on HCT-15 colon, 29.4%; in the assay with HT29 colon, 10.8%. The growth in the assay with SNB-75 CNS was 28.2%; in the assay with SNB-19 CNS it was 76.1%; in the assay with U251 CNS it was 28.2%; in the assay with PC-3 prostate it was 39%; in the assay on SK-MEL-5 melanoma, -48.9% (active); in the assay on UACC-62 melanoma, 68.8%. In addition, the growth in the assay with LOX IMVI melanoma is -52.2% (active); in the assay on SK-MEL-28 melanoma, 53.9%.

In the case of `O=C1CC(c2ccccc2)Cc2nc3ccc(Cl)cc3cc21` (stereo not given), the growth with DU-145 prostate was 0.185% (active); in the assay on K-562 leukemia, 6.83% (active); in the assay with MALME-3M melanoma it was 34%; in the assay with MDA-MB-231 breast, 19.5%; in the assay with RXF 393 renal it was 21.8%; in the assay on SF-268 CNS, 45.2%. Further, the growth was -3.44% (active) with SF-295 CNS; -12% (active) with SF-539 CNS; 69.1% with UACC-257 melanoma; 8.98% (active) in the assay on M14 melanoma; 13.9% in the assay on HCT-15 colon; 4.39% (active) in the assay with HT29 colon. For the same compound, the growth in the assay on SNB-75 CNS is 29.7%; in the assay with SNB-19 CNS, 24.9%; with U251 CNS, 18.8%; in the assay on PC-3 prostate, 27.7%; with SK-MEL-5 melanoma, -14.3% (active); in the assay with UACC-62 melanoma, 29.3%. Further, the growth with LOX IMVI melanoma was 29.7%; with SK-MEL-28 melanoma it was 50.6%.

With `Cc1c(Cn2cc(COc3ccc(Br)cc3)nn2)c(C)c(Cn2cc(COc3ccc(Br)cc3)nn2)c(C)c1Cn1cc(COc2ccc(Br)cc2)nn1`, the growth in the assay on DU-145 prostate is 104%; in the assay on K-562 leukemia it was 103%; with MALME-3M melanoma, 89.1%; with MDA-MB-231 breast, 89.7%; with RXF 393 renal it was 102%; in the assay on SF-268 CNS, 97%. Further, the growth was 89.6% with SF-295 CNS; 96% in the assay with SF-539 CNS; 80.2% in the assay with UACC-257 melanoma; 97.7% in the assay on M14 melanoma; 104% in the assay on HCT-15 colon; 92.4% in the assay with HT29 colon. Moreover, the growth was 81.1% with SNB-75 CNS; 89.7% in the assay with SNB-19 CNS; 91.3% in the assay on U251 CNS; 87.9% in the assay on PC-3 prostate; 98.4% in the assay on SK-MEL-5 melanoma; 76.9% with UACC-62 melanoma. The growth with LOX IMVI melanoma was 35%; in the assay on SK-MEL-28 melanoma it was 94.1%.

For the compound `Clc1ccccc1/C=N\Nc1ccccn1`, the growth was 105% in the assay on DU-145 prostate; 94.8% with K-562 leukemia; 110% with MALME-3M melanoma; 83.3% with MDA-MB-231 breast; 107% in the assay on RXF 393 renal; 96.3% in the assay on SF-268 CNS. In addition, the growth in the assay on SF-295 CNS is 95.7%; with SF-539 CNS, 98.5%; with UACC-257 melanoma it was 105%; in the assay on M14 melanoma, 124%; in the assay with HCT-15 colon, 77.6%; with HT29 colon it was 94.3%. Besides, the growth in the assay with SNB-75 CNS was 74.8%; with SNB-19 CNS, 90.6%; in the assay on U251 CNS it was 95.4%; with PC-3 prostate it was 104%; in the assay on SK-MEL-5 melanoma it was 89.2%; with UACC-62 melanoma, 85.3%. Besides, the growth in the assay with LOX IMVI melanoma is 93%; with SK-MEL-28 melanoma, 99.2%.

For `COc1ccc(-c2nc3ccccn3c2/C=C/C(=O)c2cc(OC)c(OC)c(OC)c2)cc1OC`, the growth is 12.7% in the assay on DU-145 prostate; 14.6% in the assay on K-562 leukemia; 45.9% in the assay on MALME-3M melanoma; 21.4% with MDA-MB-231 breast; 27.8% in the assay on RXF 393 renal; 26.2% with SF-268 CNS. In addition, the growth with SF-295 CNS is 4.4% (active); in the assay on SF-539 CNS it was -25.1% (active); with UACC-257 melanoma it was 52.8%; in the assay with M14 melanoma it was 13.4%; in the assay with HCT-15 colon, 22.1%; in the assay on HT29 colon, 16.7%. Also, the growth in the assay on SNB-75 CNS was 46.1%; with SNB-19 CNS, 29.8%; in the assay on U251 CNS, 7.81% (active); with PC-3 prostate it was 26.1%; in the assay with SK-MEL-5 melanoma, -86.7% (active); with UACC-62 melanoma, 19.9%. Also, the values for the growth in the assay on LOX IMVI melanoma and with SK-MEL-28 melanoma were 4.18% (active) and 29.1%, respectively.

In the case of `CCCCC1COc2cccc3c2N1C=C/C3=C\C(=O)n1ccc2ccccc21` (stereo not given), the growth in the assay on DU-145 prostate is 99.1%; with K-562 leukemia it was 19.2%; in the assay with MALME-3M melanoma it was 69.3%; with MDA-MB-231 breast, 85.1%; in the assay with RXF 393 renal, 87%; in the assay on SF-268 CNS, 94.5%. Also, the growth in the assay on SF-295 CNS is 80.7%; in the assay on SF-539 CNS, 97.2%; in the assay with UACC-257 melanoma it was 85.6%; in the assay with M14 melanoma it was 56%; in the assay with HCT-15 colon it was 47.6%; with HT29 colon it was 43.9%. For the same compound, the growth in the assay on SNB-75 CNS is 14.5%; in the assay on SNB-19 CNS, 84.9%; in the assay on U251 CNS, 76.5%; in the assay on PC-3 prostate, 65.9%; in the assay with SK-MEL-5 melanoma, 78.5%; with UACC-62 melanoma, 56.3%. Also, the growth in the assay on LOX IMVI melanoma was 76%; in the assay with SK-MEL-28 melanoma it was 92.5%.
